An excerpt weighted towards active compounds, which were near 6.8% of everything screened.
C diff growth: C. difficile growth inhibition; Clostridium difficile clinical isolate growth, OD600, 24 h; hits give low values; growth activity, negative = inhibition, % at 16 µg/mL (by protocol); 86,000 compounds, 0.25% hits;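 active = mean growth activity at or below -80% and every replicate also at or below -80%; inconclusive = mean at or below -80% but some replicate above -80%; inactive = mean growth activity above -80%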;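 note: 0% = DMSO wells and -100% = levofloxacin 16 µg/mL wells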
Pf Dd2 growth: P. falciparum Dd2 growth inhibition. SYBR Green, 72 h; hits give low values. activity change, % at 10 µM. 94,000 compounds, 2.3% hits; in the data active = activity change below about -80%; inconclusive = no clear call, values can overlap the other calls
T cruzi growth-1: T. cruzi proliferation inhibition; inhibition, % at 8.34 µM; 77,000 compounds, 5.9% hits; T. cruzi beta-gal in NIH3T3, GalScreen luminescence, 90 h;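 active = mean inhibition above about 93%, with at least 55% of replicates each passing it, limit read from the data, passing the limit was not always enough; inconclusive = only one of those two conditions holds; inactive = neither condition holds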
T cruzi growth-2: Trypanosoma cruzi proliferation inhibition; shares compounds with T cruzi growth-1; T. cruzi beta-gal in NIH3T3, GalScreen luminescence, 90 h; inhibition, % at 8.35 µM; 5,600 compounds, 72% hits; AID 651739;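 active = mean replicate inhibition above about 95% and at least 55% of replicates individually reaching it, limit read from the data; inconclusive = only one of the two criteria is met; inactive = neither criterion is met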
T cruzi growth-3: inhibitors of T. cruzi proliferation; shares compounds with T cruzi growth-1; T. cruzi beta-gal in NIH3T3, GalScreen luminescence, 90 h; inhibition, % at 2.09 µM; 5,600 compounds, 21% hits;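 active = mean inhibition above about 95%, with at least 55% of replicates also reaching it, limit read from the data; inconclusive = meets just one of the two conditions; inactive = meets neither condition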;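 note: plate controls were neutral control median for no effect and positive control median for full effect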
NIH3T3 tox: NIH/3T3 (mouse) viability loss. shares compounds with T cruzi growth-1. NIH/3T3 viability, CellTiter-Glo ATP luminescence, 90 h. cytotoxicity (signal decrease), % at 8.35 µM. 5,600 compounds, 14% hits. AID 651742;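 active = mean signal decrease across replicates above about 35% based on untreated-well scatter, with enough replicates individually passing, limit read from the data; inconclusive = no rule stated though some were filed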;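 note: 0% = median of neutral control wells and 100% = median of positive control wells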
3T3 cytotox 2: cytotoxicity in mouse NIH/3T3 fibroblasts. shares compounds with T cruzi growth-1. NIH/3T3 viability, CellTiter-Glo ATP luminescence, 90 h. inhibition, % at 24.9 µM. 5,600 compounds, 56% hits. AID 651744;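 active = mean loss of cell viability signal at or above a set limit, and enough replicates individually reaching it; inconclusive = meets only the mean limit or only the replicate share; inactive = meets neither condition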;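 note: 0% = median of neutral control wells and 100% = median of positive control wells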
* = called active by the depositor; ? = inconclusive; / = no result given.

SMILES	C diff growth	Pf Dd2 growth	T cruzi growth-1	T cruzi growth-2	T cruzi growth-3	NIH3T3 tox	3T3 cytotox 2
Cc1noc(C)c1S(=O)(=O)N(C)C[C@H]1OCCCC[C@@H](C)Oc2ccc(NS(=O)(=O)c3ccc(F)cc3)cc2C(=O)N([C@H](C)CO)C[C@@H]1C	-7	-33	3	/	/	/	/
CC(C)CC#Cc1cnc2c(c1)C(=O)N([C@@H](C)CO)C[C@@H](C)[C@H](CN(C)C(=O)Nc1ccccc1F)O2	-10	-32	/	/	/	/	/
N#C[C@@H]1[C@H](c2ccc(-c3ccc(F)cc3)cc2)[C@@H](CO)N1C(=O)Cc1ccccc1	15	-8	64	/	/	/	/
C[C@H]1CN([C@@H](C)CO)C(=O)c2cc(/C=C/c3ccccc3)cnc2O[C@@H]1CN(C)Cc1ccccc1	15	-59	106*	109*	79	24	103*
O=C(CN1CCOCC1)N1CCCCN2[C@@H](CO)[C@H](c3ccc(-c4ccccc4F)cc3)[C@@H]2C1	-12	43	?	79	73	-9	-27
NCC[C@@H]1CC[C@H](NC(=O)Nc2ccc(F)cc2)[C@H](CO)O1	-3	29	-15	/	/	/	/
O=C(c1cccc(F)c1)N1CC[C@@H]2[C@H]1c1cc(C#Cc3cccc(F)c3)ccc1N[C@@H]2CO	60	-58	103*	104*	68	-7	106*
C[C@@H]1CCCCO[C@H](CN(C)C(=O)Cc2ccccc2)[C@H](C)CN([C@H](C)CO)C(=O)c2cc(NC(=O)Nc3ccc(F)cc3)ccc2O1	3	-85*	103*	107*	108*	-21	2
COc1cccc(S(=O)(=O)N2CC[C@@H]3[C@H](CO)N(C)c4ccc(C#Cc5cccnc5)cc4[C@@H]32)c1	5	-65	33	/	/	/	/
COc1ccc2c3c([nH]c2c1)[C@H](CO)N(C(=O)Nc1ccccc1F)CC31CN(C(=O)C2CC2)C1	-18	-51	/	/	/	/	/
Cc1noc(C)c1S(=O)(=O)Nc1ccc2c(c1)C(=O)N([C@H](C)CO)C[C@@H](C)[C@@H](CN(C)Cc1ccc3c(c1)OCO3)OCCCC[C@H](C)O2	3	-73	104*	110*	65	10	34*
CCC(=O)NC[C@H]1[C@H](c2ccc(C3=CCCC3)cc2)[C@@H](CO)N1C(=O)C1CC1	-1	-11	44	/	/	/	/
C[C@@H]1CN([C@@H](C)CO)C(=O)c2cc(NS(=O)(=O)c3ccc(F)cc3)ccc2O[C@@H]1CN(C)Cc1ccc(Cl)c(Cl)c1	38	5	101*	99*	35	?	107*
N#C[C@@H]1[C@@H](c2ccc(-c3cccc(F)c3)cc2)[C@H](CO)N1C(=O)c1cccnc1	8	3	51	/	/	/	/
C[C@H]1CN([C@@H](C)CO)S(=O)(=O)c2ccc(/C=C/c3ccccc3)cc2O[C@@H]1CN(C)Cc1cccnc1	2	-75	102	/	/	/	/
COC(=O)C[C@H]1C[C@@H]2c3cc(NC(=O)Nc4ccc(C(F)(F)F)cc4)ccc3O[C@@H]2[C@@H](CO)O1	-8	-37	104*	108*	30	10	25*
O=C(C[C@H]1CC[C@H](NS(=O)(=O)c2ccc(F)cc2)[C@@H](CO)O1)NCCc1ccncc1	5	-2	12	/	/	/	/
C[C@@H]1CCCCO[C@H](CN(C)C(=O)c2ccccc2)[C@H](C)CN([C@@H](C)CO)C(=O)c2cc(NS(=O)(=O)c3cn(C)cn3)ccc2O1	/	-6	28	/	/	/	/
C[C@@H]1CN([C@@H](C)CO)C(=O)c2cccc(NC(=O)Nc3ccc(C(F)(F)F)cc3)c2O[C@@H]1CN(C)C(=O)Nc1cccc2ccccc12	-16	-69	63	/	/	/	/
C[C@H]1CN([C@@H](C)CO)C(=O)Cc2cc(NC(=O)Cc3ccccc3)ccc2O[C@@H]1CN(C)Cc1ccc2c(c1)OCO2	-4	-44	102*	108*	21	11	3
CN1c2ccc(-c3cccc(F)c3)cc2[C@@H]2[C@@H](CCN2C(=O)C2CCCC2)[C@@H]1CO	56	-6	79	/	/	/	/
COc1ccc(S(=O)(=O)N2CCCCN3[C@@H](CO)[C@H](c4ccc(C#CC(C)C)cc4)[C@@H]3C2)cc1	26	-32	104*	98*	85	46*	104*
O=C(NCc1ccc(F)cc1)[C@H]1[C@H](CO)[C@H]2Cn3c(ccc(C4=CCCCC4)c3=O)[C@@H]1N2	-5	/	-132	/	/	/	/
Cc1cccc(S(=O)(=O)N2CCCCN3[C@H](CO)[C@H](c4ccc(-c5ccccc5)cc4)[C@@H]3C2)c1	6	10	116*	98*	80	-10	51*
CCN1[C@@H]2c3ccc(C4=CCCCC4)c(=O)n3C[C@H]1[C@H](CO)[C@H]2C(=O)NC1Cc2ccccc2C1	-4	-5	/	/	/	/	/
SMILES	C diff growth	Pf Dd2 growth	T cruzi growth-1	T cruzi growth-2	T cruzi growth-3	NIH3T3 tox	3T3 cytotox 2
Cc1cccc(S(=O)(=O)N2CCCCN3[C@H](CO)[C@@H](c4ccc(C#C[C@H](C)O)cc4)[C@@H]3C2)c1	2	-33	80	/	/	/	/
C[C@@H]1CCCCO[C@H](CN(C)C(=O)Nc2ccc(C(F)(F)F)cc2)[C@H](C)CN([C@@H](C)CO)C(=O)c2cc(N(C)C)ccc2O1	1	-32	85	/	/	/	/
C[C@H](CO)N1C[C@H](C)[C@H](CN(C)C(=O)C2CCCCC2)OCCCC[C@H](C)Oc2ccc(NC(=O)Nc3ccc(C(F)(F)F)cc3)cc2C1=O	-1	-24	100	/	/	/	/
Cc1noc(C)c1NC(=O)Nc1ccc2c(c1)C(=O)N([C@H](C)CO)C[C@@H](C)[C@H](CN(C)C(=O)Nc1ccc(F)cc1)O2	0	37	33	/	/	/	/
C[C@@H]1CN([C@H](C)CO)C(=O)c2cc(NC(=O)Nc3cccc4ccccc34)ccc2O[C@H]1CN(C)Cc1ccc(C(F)(F)F)cc1	-5	9	106*	105*	59	20	?
C[C@H](CO)N1C[C@H](C)[C@H](CN(C)C(=O)Nc2ccc3c(c2)OCO3)Oc2c(NC(=O)c3cnccn3)cccc2C1=O	/	2	0	/	/	/	/
C[C@@H]1CN([C@@H](C)CO)C(=O)c2cc(-c3cccc(F)c3)cnc2O[C@@H]1CN(C)Cc1ccccn1	3	-17	/	/	/	/	/
COc1ccc(NC(=O)Nc2ccc3c(c2)C(=O)N([C@H](C)CO)C[C@@H](C)[C@@H](CN(C)Cc2ccc4c(c2)OCO4)OCCCC[C@@H](C)O3)cc1	1	-78	124*	100*	82	17	37*
CCC(=O)N1[C@H](CO)[C@@H](c2ccccc2)C12CN(C(=O)Nc1ccccc1F)C2	-1	-6	/	/	/	/	/
O=C(NCC[C@H]1CC[C@@H](NS(=O)(=O)Cc2ccccc2)[C@H](CO)O1)C1CCC1	/	2	-2	/	/	/	/

From PubChem
